Screens from PubChem BioAssay.
JMJD2A Tudor inh: blocks the human JMJD2A Tudor domain | 390,000 tested, 4.4% active | AID 504339 | AlphaScreen JMJD2A-Tudor / H3K4me3 peptide binding | O75164 | Potency, µM (highest dose often 114 µM), inactives show top-dose activity change, negative = inhibition, hits mostly inhibitors; further: on the % scale 0 is the no-effect control and ±100 the full control effect; nearly all actives have a fitted effect of over 50% in size
HP1b binding inh: HP1-beta chromodomain-methylated histone interaction inhibition. P83916. AlphaScreen HP1-beta / biotin-H3K9me3 peptide binding. Potency, µM (series often up to 114 µM), without a hit: top-dose activity change, negative = inhibition, hits mostly inhibitors. 390,000 tested, 0.56% active; further: nearly all actives have a fitted effect of over 70% in size
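HP1-beta protein (50 nM final) preincubated 30 min at room temperature with biotinylated H3(1-18)K9me3 peptide (50 nM) in PBS pH 7.4, 0.01% Tween-20, then compound added for 30 min. AlphaScreen streptavidin donor/nickel chelate acceptor beads (10 ug/mL final), 30 min dark, luminescence read.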
BAZ2B inh: inhibitors of human BAZ2B bromodomain; Q9UIF8; AlphaScreen BAZ2B-H3K14Ac peptide displacement; Potency, µM (series often up to 114 µM), without a hit: at the highest dose activity change, negative = inhibition, usual class: inhibitors; 360,000 tested, 4.4% active; AID 504333; further: on the % scale 0 is the no-effect control and ±100 the full control effect; nearly all actives have a fitted effect of over 60% in size
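In this displacement format the biotinylated H3(5-23) peptide acetylated at Lys14 serves as ligand at 50 nM, with BAZ2B at 50 nM in PBS pH 7.4 containing 0.01% Tween-20. Donor and acceptor beads are 10 ug/mL final.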
L3MBTL1 inh: inhibitors of human L3MBTL1 | Potency, µM (doses to about 57.1 µM), inactives show at the highest dose activity, negative = inhibition, most hits filed as inhibitors | Q9Y468 | AlphaScreen L3MBTL1–H3K9me1 peptide binding | 230,000 tested, 0.66% active; further: on the % scale 0 is the no-effect control and ±100 the full control effect; nearly all actives have a fitted effect of over 60% in size
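AlphaScreen assay: L3MBTL1 (50 nM final) was preincubated 30 min at room temperature with biotinylated H3(1-15)K9me1 peptide (75 nM final), then 30 min with library compounds; streptavidin donor and nickel chelate acceptor beads (10 ug/mL final) added, 30 min dark.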
Sfp PPTase inh: inhibitors of Bacillus subtilis Sfp phosphopantetheinyl transferase. Q9F4F7. Potency, µM, for inactives: largest response in the series, negative = inhibition, most hits filed as inhibitors. 310,000 tested, 3.5% active. Biochemical Sfp PPTase activity, qHTS;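 further: the enzyme is Sfp with the accession as filed and its product quenches rhodamine fluorescence; 0% = enzyme reaction without inhibitor and -100% = no enzyme wells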
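Buffer: 50 mM Hepes-Na pH 7.6, 10 mM MgCl2, 0.01% Nonidet P-40, 0.01% BSA. Enzyme 15 nM, pre-exposed to compound 15 min; substrates then added and fluorescence change tracked over 30 min.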
G9a inh: G9a (human) methyltransferase inhibition; G9a H3K9 monomethylation, AlphaScreen, 2 h; Potency, µM (top dose mostly 102 µM), inactives show at the highest dose activity, negative = inhibition, hits mostly inhibitors; 350,000 tested, 8.8% active; AID 504332; further: on the % scale 0 is the no-effect control and ±100 the full control effect; nearly all actives have a fitted effect of over 75% in size
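Readings reflect AlphaScreen signal from monomethyl-H3K9 antibody detection. HMT at 20 nM; substrate b-H3K9 500 nM; cofactor SAM 20 uM; 2 h RT reaction; compounds tested as titrations in qHTS with 15 min preincubation.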
* marks the source's active call; other numbers are inactive results; [ ] = dose if it differs, or a comment. The list is not random: actives were taken first. Their share in the collection is about 12%. The call rests on the fitted dose curve; in most records, active means well fitted curve in the direction sought with a large enough effect; inconclusive means small, poorly fitted or top-dose-only effect, or another doubt; inactive means no such curve, though single readings can be large; an effect the other way counts as inactive or inconclusive. Potency means the concentration at half of the fitted maximal effect.

Screening CC(C)CC(=O)NC(=S)Nc1ccc(CN2CCOCC2)cc1 returned JMJD2A Tudor inh -2.0%, HP1b binding inh 33.3%, BAZ2B inh -5.5%, L3MBTL1 inh 8.2% and Sfp PPTase inh 14.4%.
For OC1COC(c2ccccc2)OC1C(O)C1OC(c2ccccc2)OCC1O (configuration not stated) the results were JMJD2A Tudor inh -14.5% and HP1b binding inh -11.7%.
For O=C(c1ccc(-c2cccc([N+](=O)[O-])c2)o1)N1CCN(c2ccc([N+](=O)[O-])cc2)CC1 the results were JMJD2A Tudor inh -13.1%, HP1b binding inh 0.6%, BAZ2B inh 3.7%, L3MBTL1 inh 0.0% and G9a inh inconclusive.
Screening c1ccc(-c2nc(NCC3CCCO3)c3oc4ccccc4c3n2)cc1 (configuration not stated) returned JMJD2A Tudor inh -14.4%, HP1b binding inh 44.2%, BAZ2B inh -8.8%, Sfp PPTase inh -23.7% and G9a inh 44.7µM*.
`CCOC(=O)c1c(C)[nH]c(C(=O)COC(=O)COc2ccccc2C=O)c1C` gave JMJD2A Tudor inh 44.7µM*, HP1b binding inh -12.8%, BAZ2B inh -36.3%, L3MBTL1 inh -0.4%, Sfp PPTase inh -10.0% and G9a inh -2.9%[59 µM].
`COC(=O)c1cc(S(=O)(=O)N2CCN(c3ccc(C)cc3C)CC2)cn1C` gave JMJD2A Tudor inh -26.4%, HP1b binding inh -21.0%, BAZ2B inh -9.8% and G9a inh -22.1%[59 µM].
For CCCCn1c(=O)[nH]c(=O)c2c1nc(-c1ccc(-c3ccccc3Br)o1)n2CCOC the results were JMJD2A Tudor inh -30.5%, HP1b binding inh 5.3%, BAZ2B inh -7.4%, L3MBTL1 inh 10.1%, Sfp PPTase inh 39.8µM* and G9a inh 15.8µM*.
Screening COc1ncc2nc(C)c(=O)n(Cc3cccs3)c2n1 returned Sfp PPTase inh -7.9% and G9a inh -37.6%[12.7 µM].
COC(=O)C/C=C\[C@@H](C)[C@@H](/C=N\O[C@@H](C)c1cc(-c2c(C)cc(C)cc2C)no1)NS(=O)(=O)c1ccc(C)cc1 was read as Sfp PPTase inh 8.1%.
For Nc1nc(CN2CCN(c3ccccc3)CC2)nc(N2CCCc3ccccc32)n1 the results were JMJD2A Tudor inh 50.1µM*, HP1b binding inh -6.2%, BAZ2B inh inconclusive, L3MBTL1 inh -25.9%, Sfp PPTase inh 1.2% and G9a inh 50.1µM*.
For COc1ccc(/C=C/C(=O)NCC(=O)N=Nc2c(O)[nH]c3ccc([N+](=O)[O-])cc23)cc1 the results were JMJD2A Tudor inh inconclusive, HP1b binding inh 3.4%, BAZ2B inh 79.4µM*, Sfp PPTase inh 4.5% and G9a inh inconclusive.
Cc1cccc(N/N=C/c2ccccc2O)c1 was read as JMJD2A Tudor inh inconclusive, HP1b binding inh -10.7%, BAZ2B inh 14.5%, L3MBTL1 inh 11.5%, Sfp PPTase inh 4.1% and G9a inh 1.58µM*.
`O=C(NCC1CCCO1)c1csc2c1CCCCC2` (configuration not stated) gave JMJD2A Tudor inh -7.7%, HP1b binding inh 21.7%, BAZ2B inh 3.3%, L3MBTL1 inh 1.4%, Sfp PPTase inh 15.0% and G9a inh 0.4%[59 µM].
For O=C(/C=C/c1ccc(F)cc1)NCCCn1ccnc1 the results were JMJD2A Tudor inh -1.4%, HP1b binding inh 33.3%, BAZ2B inh -0.2%, Sfp PPTase inh 11.1% and G9a inh -4.5%.
Cc1cc(C)c2nc(C)cc(Nc3cccc(C(=O)O)c3)c2c1 was read as JMJD2A Tudor inh -1.0%, HP1b binding inh 31.2%, BAZ2B inh 3.1% and G9a inh -5.6%[59 µM].
`COc1cc(CN2CCC(C(=O)N3CCN(c4ccccc4F)CC3)CC2)cc(OC)c1OC` gave JMJD2A Tudor inh 2.51µM*, HP1b binding inh inconclusive, BAZ2B inh 50.1µM*, Sfp PPTase inh -27.3% and G9a inh 25.1µM*.
C/C(=N/NS(=O)(=O)c1cc(C)ccc1C)c1ccncc1 was read as JMJD2A Tudor inh -16.7%, HP1b binding inh 53.1%, BAZ2B inh -13.5%, Sfp PPTase inh -5.4% and G9a inh 39.8µM*.
CC(=O)Nc1ccc(NC(=O)C(C)Sc2nc3nc(C)cc(C)n3n2)cc1 (configuration not stated) was read as JMJD2A Tudor inh -4.8%, HP1b binding inh 23.0%, BAZ2B inh 4.1%, L3MBTL1 inh 4.4% and G9a inh 10.3%[0.501 µM].
Screening COc1ccc(N(Cc2cc(=O)[nH]c3ccccc23)C(=O)c2ccco2)cc1 returned JMJD2A Tudor inh inconclusive, HP1b binding inh 9.8%, BAZ2B inh 0.7%, L3MBTL1 inh 40.1%, Sfp PPTase inh 56.2µM* and G9a inh 50.1µM*.
`Cc1ccc(C(=O)Oc2ccccc2N2C(=O)C3CCC(C)CC3C2=O)cc1` (configuration not stated) gave JMJD2A Tudor inh 15.8%, HP1b binding inh 23.2%, BAZ2B inh 1.2%, Sfp PPTase inh 2.3% and G9a inh -41.8%[2.33 µM].
Nc1ccc(N2CCOCC2)c(S(=O)(=O)Nc2cc(Cl)ccc2Cl)c1 was read as JMJD2A Tudor inh inconclusive, HP1b binding inh 1.8%, BAZ2B inh -34.8%, L3MBTL1 inh -21.5%, Sfp PPTase inh 8.7% and G9a inh 35.5µM*.
`COc1cc(C(=O)NNC(=O)c2nn(C)c(=O)c3ccccc23)cc(OC)c1OC` gave JMJD2A Tudor inh inconclusive, HP1b binding inh 28.2% and L3MBTL1 inh 5.1%.
`OCCN1CCN(CCCN2c3ccccc3Sc3ccc(Cl)cc32)CC1` gave JMJD2A Tudor inh inconclusive, HP1b binding inh -16.0%, BAZ2B inh inconclusive, L3MBTL1 inh -6.9%, Sfp PPTase inh inconclusive and G9a inh 2.7%[12.7 µM].
`CCCCN(C)C(=O)c1ccc2c(c1)N(Cc1cccc(Cl)c1)C(=O)c1ccccc1S2=O` (configuration not stated) gave JMJD2A Tudor inh -14.1%, HP1b binding inh 34.8%, BAZ2B inh 0.7% and G9a inh -6.6%[59 µM].
COc1ccc(NC(=O)COC(=O)CCCc2c[nH]c3ccccc23)cc1 was read as JMJD2A Tudor inh -30.5%, HP1b binding inh -3.8%, BAZ2B inh 50.1µM*, Sfp PPTase inh 0.2% and G9a inh inconclusive.
Screening COc1ccc(N2CCN(CC(O)COc3cc(C)ccc3C)CC2)cc1 (configuration not stated) returned JMJD2A Tudor inh -33.5%, HP1b binding inh 19.6%, BAZ2B inh inconclusive, Sfp PPTase inh -10.5% and G9a inh 8.91µM*.
Screening N#CCCN(CC(=O)O)S(=O)(=O)c1ccccc1 returned JMJD2A Tudor inh -9.2%[11.4 µM], HP1b binding inh 67.6%, BAZ2B inh -8.2%, Sfp PPTase inh 12.0% and G9a inh inconclusive.
